Shown are actives, neighbours in structure and some others; about 11% of the full set was active somewhere.
Autophagy HCS: autophagy modulation, high-content screen; 190,000 compounds, 0.98% hits; MEF GFP-LC3 puncta imaging; test concentration mostly 10 µM; calls only at 10 µM (by protocol);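 active = percentage of spot-positive cells more than 3 SD above its plate mean, without a fluorescence outlier flag or 80% toxicity; inconclusive = no clear call, values can overlap the other calls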;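 note: spot-positive cell cutoff set from DMSO-treated cells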
INS promoter inh: TRM-6 insulin promoter activity inhibition | TRM-6 cells (human fetal islet line), insulin promoter-eGFP reporter, imaging; reporter expression induced with tamoxifen | inhibition, % at 2 µM | 130,000 compounds, 0.9% hits;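 active = inhibition above the mean plus 3 SD, with well images judged a real hit on visual review, cut at about 60% in these data, passing the limit was not always enough; inconclusive = inhibition over the cutoff but images rejected on review; inactive = inhibition not above the cutoff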
WT yeast gro inh: growth inhibition of WT yeast, mitochondrial fusion screen. mitochondrial fusion phenotypic screen, WT strain. inhibition, % at 10 µM. 190,000 compounds, 2.1% hits; in the data active = inhibition above about 58%; tested in S. cerevisiae
Insulin prom up: MIN6 insulin promoter up-regulation. z-score at 5 µM. MIN6 insulin promoter-GFP reporter, high-content imaging; hits give high values. 190,000 compounds, 0.3% hits;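 active = z-score above 3 at 5 µM with at least 500 cells counted in the well; inconclusive = wells under 500 cells, flagged as cytotoxic or low count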
Lmaj promast: inhibitors of Leishmania major promastigote growth; Leishmania major promastigotes, resazurin fluorescence viability; inhibition, % at 10 µM; 200,000 compounds, 9% hits; AID 1063; in the data active = inhibition above about 50%;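 note: promastigotes grown with compound for 44 hours at 28 °C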
Numbers without * were called inactive; i = inactive; ? = inconclusive; nt = no result shown; + = active, no number.

SMILES	Autophagy HCS	INS promoter inh	WT yeast gro inh	Insulin prom up	Lmaj promast
CCOC(=O)/C(C#N)=C1/C=C(C)NC(c2ccccc2O)=N1	i	-18	-12	0.07	-4
Cc1ccc2nc(-c3ccc(NC(=O)CN4C(=O)c5ccccc5C4=O)cc3)sc2c1	i	38	11	0.36	-8
Cc1ccccc1NC(NC(=O)c1cccs1)C(Cl)(Cl)Cl (centres undefined)	i	nt	24	-0.88	72*
Cc1ccc(S(=O)(=O)N(C)c2ccc(C(=O)N3CCc4ccccc4C3)cc2)cc1	i	-21	33	0.2	0
CSc1cccc(CN2CCN(Cc3ccc(F)c(F)c3)C(CCO)C2)c1 (centres undefined)	i	nt	0	-0.11	79*
CC(C)(C)OC(=O)N/N=C\c1ccc([N+](=O)[O-])s1	i	-123	73	0.37	80*
CCCn1c2ccccc2c2nnc(SCC(=O)OC)nc21	i	nt	26	1.5	-1
CC(=O)N1CCC(=NNc2ncc(C(F)(F)F)cc2Cl)CC1	i	nt	14	0.69	-19
COc1ccccc1-c1c(C(F)(F)F)oc2cc(OC(=O)c3cccc([N+](=O)[O-])c3C)ccc2c1=O	i	13	27	-0.62	2
O=C(O)CCn1c(C2CCCCC2)nc2ccccc21	i	nt	8	nt	-8
Cc1ccnc(NC(=O)CSc2cc(=O)n(C)c3ccccc23)c1	+	nt	-10	-0.55	-4
Cc1ccc2nc(SC(C(=O)c3ccccc3)c3ccccc3)nc(C)c2c1 (centres undefined)	i	-11	-8	0.79	92*
C=CCNC(=S)N(CC)c1cccc2ccccc12	i	nt	62*	nt	6
O=C(N/N=C/c1ccccn1)c1cc(-c2cccc3ccccc23)n[nH]1	i	12	-15	-0.09	73*
COc1ccc2[nH]c(=O)c(CN(Cc3ccco3)C(c3nnnn3Cc3ccccc3)C(C)C)cc2c1 (centres undefined)	i	16	21	nt	47
COc1ccc(C(F)(F)F)cc1N/C=C\c1nnnn1-c1ccccc1	i	-5	39	nt	4
COc1ccc(OC)c(CN2CCC(C(=O)N3CCN(c4ccccc4F)CC3)CC2)c1	i	-8	-9	0.13	-13
N#CC1CC(c2ccccc2)Nc2cc(Cl)ccc2N1 (centres undefined)	nt	nt	nt	0.21	nt
Cn1c(=O)c(NC2CCCCC2)c2c3c(cccc31)C(=O)c1ccccc1-2	?	i	59*	nt	13
COc1cccc(C2(O)CC(C(F)(F)F)=NN2C(=O)c2ccccn2)c1 (centres undefined)	i	nt	-15	-0.17	2
CCOc1cc(/C=N/Nc2nc(-c3cccs3)c(NC(C)=O)s2)ccc1O	nt	nt	nt	0.24	nt
COc1cccc(CNc2nc3ccccc3n2CCN2CCCCC2)c1OC	i	-17	4	-1.5	100*
O=S(=O)(c1ccc(-c2csc(Nc3ccc(F)cc3)n2)cc1)N1CCCC1	i	11	29	-0.16	64*
NC(=O)c1ccsc1NC(=O)c1ccc(S(=O)(=O)N2CCCCC2)cc1	i	nt	18	0.8	13
O=C(CCCN=C1NS(=O)(=O)c2ccccc21)OCc1cc([N+](=O)[O-])cc2c1OCOC2	+	nt	-19	-0.66	0
SMILES	Autophagy HCS	INS promoter inh	WT yeast gro inh	Insulin prom up	Lmaj promast
Cn1cccc1Cc1nnc(SCC(=O)N2CCCCCC2)n1-c1ccc(F)cc1	i	nt	12	-0.12	-2
Cn1c(=O)c2c(nc(CN3CCc4ccccc4C3)n2Cc2ccccc2F)n(C)c1=O	i	-37	3	0.75	61*
COc1ccc(Oc2ncc(CN3CCN(c4ccccc4)CC3)s2)cc1	i	31	28	nt	-1
CS(=O)(=O)N1CCN(C2Cc3ccccc3C2)CC1	i	-11	-9	0.03	36
CN1CCN(CC(=O)N(Cc2c(C#N)c3ccccc3n2C)c2ccccc2)CC1	i	-54	-14	0.01	100*
O=c1[nH]c(Nc2nc3ccccc3o2)nc2c1CCCC2	?	nt	29	-0.25	95*
COc1ccc(N2CCN(C(c3nnnn3C3CCCC3)C(C)C)CC2)cc1 (centres undefined)	i	nt	2	-1.1	-1
Cc1cccc(NC2=C/C(=N/S(=O)(=O)c3cccs3)c3ccccc3C2=O)c1	i	8	20	?	19
O=C(NC1CCCCC1)N1CCCCCCC1	i	nt	-11	0.38	-2
CC(C)(C)n1[nH]c2c3c(ccc2c1=O)C(=O)c1ccccc1C3=O	i	8	nt	-0.46	95*
O=C1C=C(NCCN2CCOCC2)C(=O)c2cnccc21	i	-18	4	?	99*
Cc1ccc2c(c1)C(c1ccc(F)cc1)N(C(=O)C1CC1)CC(=O)N2 (centres undefined)	i	nt	-1	0.4	5
CCOC(=O)N1CCN(C(=O)c2cn(CC)c3ccc(S(=O)(=O)N4CCCCC4)cc3c2=O)CC1	i	43	5	-0.36	-9
Cc1ccc(/C=C/C(=O)CCC(=O)O)cc1	i	nt	-2	0.62	-3
COc1ccc(C(=O)NCC(=O)OCc2ccccc2F)cc1	i	nt	-2	0.09	-6
COC(=O)Nc1ccc(S(=O)(=O)N2CCN(C)CC2)cc1	i	-39	-39	2.5	-8
Clc1ccc(C[n+]2cc(-c3ccccc3)n3c2CCCCC3)c(Cl)c1	i	nt	17	-5.3	100*
Cc1ccc(-n2c(C)cc(-c3csc(N)n3)c2C)cc1	i	-40	18	0.51	67*
CCCOc1ccc(C(=O)NNC(=S)NC(C)=O)cc1	i	nt	14	-0.35	97*
Cc1ccccc1OCCCSc1nc2ccccc2[nH]1	i	38	62*	-0.53	7
CCC(C)NCCOCCOc1ccc(Cl)cc1Br (centres undefined)	i	nt	36	0.28	96*
O=C(N=Nc1c(O)[nH]c2ccc(Br)cc12)c1cc(-c2cccc3ccccc23)n[nH]1	i	19	2	-0.14	66*
COc1ccc(C)cc1NC(=S)NC(C)c1ccc(OC)c(OC)c1 (centres undefined)	i	nt	64*	-0.98	54*
O=C(Nn1c(-c2ccncc2)nc2ccccc2c1=O)c1ccc(Br)cc1	i	-14	-1	0.41	23
O=C1c2cccc3cccc(c23)C(=O)N1CCCN1CCN(c2ccc(F)cc2)CC1	i	10	60*	nt	34
SMILES	Autophagy HCS	INS promoter inh	WT yeast gro inh	Insulin prom up	Lmaj promast
O=[N+]([O-])c1ccc(-n2nnnc2-c2ccccc2)c([N+](=O)[O-])c1	i	14	30	0.04	100*
O=C(COC(=O)c1cc(Br)ccc1O)Nc1cc(S(=O)(=O)N2CCCC2)ccc1Cl	i	-9	28	-0.21	3
CC(C)(C)c1ccc(-c2csc(NC(=O)CN3C(=O)NC4(CCCCC4)C3=O)n2)cc1	i	2	-18	nt	99*
CN(C)/C=C/c1oc2ccc(O)cc2c1[N+](=O)[O-]	i	-10	30	-1.1	-3
CC(C)c1nc(SCC(=O)NCc2ccccc2)n[nH]1	i	43	-18	-0.22	-2
NC(=O)NC(=O)COC(=O)c1ccc(Cl)c(S(=O)(=O)N(Cc2ccccc2)c2ccc(Cl)cc2)c1	i	23	31	-0.06	1
